AmpC no deterg = qHTS Inhibitors of AmpC Beta-Lactamase (assay without detergent) | P00811 | AmpC nitrocefin hydrolysis, absorbance 480 nm, 0.0001% Triton | Potency, µM (series often up to 57.1 µM), inactives show at the top dose activity change, negative = inhibition, usual class: inhibitors | 330,000 compounds, 0.52% hits | AID 485341, 2010;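 note: plate controls were no compound for no effect and no enzyme for full effect; nearly all actives have a fitted effect of over 20% in size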
Target sequence (P00811 whole entry, looked up): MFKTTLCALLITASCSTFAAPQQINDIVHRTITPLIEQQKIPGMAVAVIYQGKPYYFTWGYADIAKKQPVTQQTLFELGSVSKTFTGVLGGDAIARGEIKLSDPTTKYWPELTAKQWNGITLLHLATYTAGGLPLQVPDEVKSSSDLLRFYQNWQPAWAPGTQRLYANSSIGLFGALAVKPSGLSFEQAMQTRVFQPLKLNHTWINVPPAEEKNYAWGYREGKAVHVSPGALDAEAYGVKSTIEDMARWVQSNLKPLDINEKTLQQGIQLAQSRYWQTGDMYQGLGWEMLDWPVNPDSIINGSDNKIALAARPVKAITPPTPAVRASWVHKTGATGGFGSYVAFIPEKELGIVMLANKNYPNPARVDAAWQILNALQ
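20 mM phosphate pH 7.0 + 0.01% (detergent screen) or 0.0001% Triton X-100; 5.3 nM AmpC reagent; cpd preinc 15 min RT; nitrocefin (800 uM stock) to start; A480 q20 s × 4 min; Activity was normalised to no-enzyme and no-compound control wells.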
AmpC detergent = qHTS Inhibitors of AmpC Beta-Lactamase (assay with detergent); AmpC hydrolysis of nitrocefin, absorbance 480 nm, 0.01% Triton; Potency, µM (titrated, usually from 114 µM), inactives show at the highest dose activity change, negative = inhibition, usual class: inhibitors; 370,000 compounds, 0.041% hits; P00811; AID 485294, 2010;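 note: 0% = no-compound wells and -100% = no-enzyme wells; nearly all actives have a fitted effect of over 25% in size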
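AmpC (5.3 nM in the dispensed reagent) in 20 mM phosphate pH 7.0 with 0.01% (detergent screen) or 0.0001% Triton X-100 was preincubated with compounds for 15 min at room temperature. Nitrocefin was then added from an 800 uM solution, and hydrolysis was followed at 480 nm.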
Sm TGR inh = qHTS Assay for the Inhibitors of Schistosoma Mansoni Peroxiredoxins | purified TGR, DTNB reduction, TNB absorbance 405 nm | 360,000 compounds, 3% hits | AID 485364, 2010 | Schistosoma mansoni thioredoxin glutathione reductase (TGR), Q962Y6 | Potency, µM (series often up to 114 µM), inactives show at the top dose activity change, negative = inhibition, actives largely listed as inhibitors; note: nearly all actives have a fitted effect of over 60% in size
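Kinetic colorimetric format: TGR-catalysed, NADPH-driven DTNB reduction monitored via TNB absorbance. Enzyme dispensed at 20 nM; compound exposure 15 min at room temperature before reaction start.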
RE007 growth inh = qHTS Assay for Inhibitors of the HIV-1 protein Vpr | Potency, µM (series often up to 92.2 µM), for the others: at the highest dose activity change, negative = less growth, actives largely listed as inhibitors | AID 651644, 2012 | 360,000 compounds, 0.21% hits | S. pombe RE007 Vpr strain, BacTiter-Glo ATP luminescence, 24 h; active = well fitted falling curve with a large enough effect; inconclusive = small, poorly fitted or top-dose-only effect; inactive = no such curve, though single readings can be large or run the other way; note: nearly all actives have a fitted effect of over 50% in size
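Fission yeast RE007 carrying one integrated HIV-1 vpr copy, seeded at OD 0.01 in PMG+AL medium with 23 nL pinned compound. Grown 24 h at 30 degrees; viability read by BacTiter-Glo luminescence after 5 min.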
FBPA Giardia inh = qHTS Assay for Inhibitors of Fructose-1,6-bisphosphate Aldolase from Giardia Lamblia; Potency, µM (series often up to 59.6 µM), for inactives: at the top dose activity, negative = inhibition, actives largely listed as inhibitors; A8B2U2; 290,000 compounds, 0.71% hits; purified Giardia FBPA; AID 2451, 2010; note: nearly all actives have a fitted effect of over 55% in size
Target sequence (A8B2U2 whole entry, looked up): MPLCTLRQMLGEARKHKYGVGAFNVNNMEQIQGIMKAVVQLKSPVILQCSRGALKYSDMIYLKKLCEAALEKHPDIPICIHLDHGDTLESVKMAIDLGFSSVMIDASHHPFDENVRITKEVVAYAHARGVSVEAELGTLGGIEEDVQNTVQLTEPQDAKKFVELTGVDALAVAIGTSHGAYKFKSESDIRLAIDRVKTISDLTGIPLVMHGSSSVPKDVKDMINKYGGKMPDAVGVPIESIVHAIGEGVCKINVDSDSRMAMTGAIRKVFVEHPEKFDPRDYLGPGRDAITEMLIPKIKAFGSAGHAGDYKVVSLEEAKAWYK
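Giardia FBPA (40 nM reagent) was preincubated 10 min at RT with compound (up to 57.5 uM final), then substrate plus GAPDH/TPI/NAD/arsenate coupling system with diaphorase/resazurin was added; resorufin fluorescence (525/598 nm) was read after 20 min.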
* marks the source's active call; other numbers are inactive results; ? = inconclusive; / = no result given; ! = a repeat was not active; [ ] = dose if it differs, or a comment. Rows were chosen to be rich in hits. Some 3.4% of all compounds tested hit in one or more screens of this group. Unless noted, calls come from the whole dose curve; as a rule, active = well fitted curve in the direction sought with a large enough effect; inconclusive = small, poorly fitted or top-dose-only effect, or another doubt; inactive = no such curve, though single readings can be large; an effect the other way counts as inactive or inconclusive. Unless noted, % is set by controls: 0 for no effect and ±100 for the full control effect; potency is the fitted concentration of half-maximal effect.

SMILES	AmpC no deterg	AmpC detergent	Sm TGR inh	RE007 growth inh	FBPA Giardia inh
Cc1c(Cl)cccc1NC(=O)CNC(=O)Cc1n[nH]c(=O)c2ccccc12	-3%	/	/	0%	/
O=C(CC1C(=O)NCCN1Cc1ccccc1C(F)(F)F)NC1CCC1 (centres undefined)	10%	3%	40µM*	-14%	/
CC(=O)c1c(C)[nH]c(C(=O)CN2CCN(S(=O)(=O)c3ccccc3)CC2)c1C	-10%	-5%	45µM*	-17%	/
O=C(CCl)Nc1ccc2c(c1)OCO2	-23%	-6%	16µM*	22%	-5%
Nc1ncnc2c1ncn2[C@@H]1O[C@H](COP(=O)(O)OP(=O)(O)OP(=O)(O)O)[C@@H](O)[C@H]1O	-36%	?	-6%	3.2µM*	/
CCOc1ccc(C(=O)OCC(=O)NCc2ccco2)cc1OCC	-10%	?	45µM*	14%	2%
Cc1ccc(O)c(C2=NNC(c3ccc(Cl)cc3)C2)c1 (centres undefined)	-47%	-2%	45µM*	-11%	-3%
COC(=O)c1ccc2c(=O)[nH]c(CN3c4ccccc4CC3C)nc2c1 (centres undefined)	-13%	-4%	7.1µM*	12%	-11%
Cc1ccccc1NC1=C(Cl)C(=O)N(C2CCCCC2)C1=O	-46%	-1%	-12%	6%	-5%
CC(=O)N(\C=C/C=C/C=C1\Sc2ccccc2C1=O)c1ccccc1	?	-8%	16µM*	-6%	-26%
Clc1ccc2c(c1)CCc1cccnc1C2=C1CCNCC1	115%	?	45µM*!	/	-1%
CCSc1nc2ccccc2c(OCc2ccc(Cl)cc2)c1C(=O)OC	/	1%	15%	/	/
CC(C)OC(=O)c1cc2c(=O)[nH]c(C(Cl)(Cl)Cl)nc2o1	-25%	-4%	28µM*	3%	-18%
Cc1coc(=N)n1CC(=O)c1ccc(Cl)cc1	-2%	3%	40µM*	-6%	-1%
Oc1ccc(/C=N/N(c2ccccc2)c2ccccc2)cc1O	-5%	2%	4%	15%	/
O=C(CSc1nc(-c2ccccc2)c(-c2ccccc2)[nH]1)NCc1ccco1	-19%	5%	0%	12%	4%
CCCS(=O)(=O)c1c(S(=O)(=O)CCC)c2c(N)cccn2c1C(=O)c1ccc(F)cc1	-5%	4%	22µM*	5%	?
CC1(C)C(CC(=O)O)CC1C(=O)O (centres undefined)	/	/	/	1%	/
O=C(C[n+]1ccccc1)N1c2ccccc2Sc2ccccc21	-4%	7%	28µM*	-24%	-1%
Cc1ccc(O)c(-c2cc3ccccc3[nH]2)c1	-39%	?	5%	35µM*	?
Cc1ccc(NCCC(=O)c2cccs2)cc1	-15%	-2%	1.3µM*	?	2%
CCn1cc(C(=O)NCC(C)C)c(=O)c2cc(F)c(N3CCN(C)CC3)cc21	33%	-3%	-2%	5%	0%
CN(C)c1cc[n+](CC(=O)Nc2c(Cl)cc(Cl)cc2Cl)cc1	-8%	-3%	40µM*	-23%	6%
CC(=O)N1CCN(C(=O)CCc2nnc(CCCCc3ccccc3)o2)CC1	-11%	1%	45µM*	5%	1%
CCOc1ccccc1NC(=O)c1nc(S(=O)(=O)Cc2ccccc2)ncc1Cl	-26%	1%	3.5µM*	3%	/
SMILES	AmpC no deterg	AmpC detergent	Sm TGR inh	RE007 growth inh	FBPA Giardia inh
CCS(=O)(=O)c1ncc(Cl)c(C(=O)Nc2ccc(S(=O)(=O)N3CCC(C)CC3)cc2)n1	0%	?	0.45µM*	2%	0%
COc1ccccc1NC(=O)c1c(NCc2sccc2C)sc2c1CCCCC2	/	-2%	11µM*	/	/
CC(C)(C)c1ccc(-n2ncc3c2CCCC3NC(=O)CCN2CCCC2=O)cc1 (centres undefined)	174%	2%	-2%	-8%	/
CN1CCN(C(=O)C2=C[C@@H](c3ccc(Br)cc3)C[C@@H](OCc3ccc(CO)cc3)O2)CC1	206%	-4%	-30%	1%	2%
CCn1nc(/C=C/c2ccccc2)nc2c(=O)n(C)c(=O)nc1-2	-27%	-6%	-35%	28µM*	1%
CC(C)Oc1cccc(C(=O)Nc2ccc(N3CCN(C)CC3)cc2)c1	-10%	-15%	40µM*	5%	4%
CN1CCc2nc(SCC(=O)Nc3ccc(OC(F)(F)F)cc3)c(C#N)c(-c3cccs3)c2C1	4%	-6%	35µM*	2%	?
CN(CC(=O)Nc1cccc2ccccc12)C(=O)c1ccc(F)cc1F	-17%	8%	3%	-3%	/
Cc1ccc(Cc2nnc(SCC(=O)Nc3ccccc3)n(N)c2=O)cc1	-33%	-13%	1%	7%	/
Cc1ccc(SCC(=O)OCC(=O)NC2CCCCCCC2)cc1	18%	-18%	-1%	11%	/
O=C(O)c1ccccn1	-7%	?	-2%	-2%	/
CSCc1ccc(C(=O)N2CCCC(Nc3ccc4c(c3)OCCO4)C2)o1 (centres undefined)	-9%	?	28µM*	1%	0%
CN1C(=O)N(C)C(=O)C2(Cc3cc(NC(=O)c4ccc(F)cc4)ccc3N3CCCC32)C1=O (centres undefined)	136%	-2%	40µM*	-10%	/
Cc1ccc(-c2csc(Nc3ccc(S(N)(=O)=O)cc3)n2)o1	-55%	2%	1.8µM*	2%	-19%
CCOCCCN(C(=O)c1snc(C(N)=O)c1N)C(C(=O)NC1CCCC1)c1ccc(F)cc1 (centres undefined)	20%	0%	1%	-1%	8%
CN(C)CCN(C(=O)c1ccc(N2C(=O)CCC2=O)cc1)c1nc2cc3c(cc2s1)OCO3	3%	2%	20µM*	-11%	-11%
O=C(NCc1cccnc1)c1ccc(Cn2cc(C(F)(F)F)ccc2=O)cc1	3%	3%	9%	0%	5%
O=C(c1ccc(CS(=O)(=O)c2ccc(Br)cc2)o1)N1CCN(c2ccc(F)cc2)CC1	53%	5%	0%	-7%	/
COc1cc(C=O)c(-c2c(C=O)cc(OC)c3c2OCO3)c2c1OCO2	-9%	-12%	-26%	11%	-6%
Cc1ccc(S(=O)(=O)N2[C@H](CC(=O)c3ccccc3)OC[C@@H]2C)cc1	/	/	/	-6%	/
Cc1nc([N+](=O)[O-])c(Br)n1CC(=O)c1ccc2ccccc2c1	16%	2%	14µM*	22%	-6%
Cc1cc(NC(=O)c2cc(-c3ccc(Cl)cc3)on2)nn1Cc1ccc(Cl)cc1	/	0%	-5%	/	/

Source: PubChem (National Center for Advancing Translational Sciences (NCATS))
